{"source": "PubChem BioAssay AID504408", "about": "(Broad Institute, 2011)", "note": "Among all 300,000 compounds or so, about 5,200 (1.7%) were called active. Shown is part of a subset that was picked to be rich in actives. Values without a mark were called inactive.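 The calls were made as follows: active = mean replicate activation of at least 50% with a set share of replicates each reaching 50%; inconclusive = only one of those two conditions met; inactive = mean below 50% and too few replicates reaching it.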"}
{"experiment": "HSF-1 activators, primary screen, NIH3T3-HGL cells, MG132 stress, luminescence, single point (AID 504408);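 also: 0% = median of the neutral control wells and 100% = twice that signal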", "conditions": "NIH3T3-HGL HSF-1 luciferase reporter, MG132, 8 h; at 9 µM; stronger effect = higher value; 100% = twice DMSO control signal"}
{"compound": "Cc1ccc(Cl)c(OCC(=O)N(C)CC(=O)Nc2ccc(N3CCOCC3)cc2)c1", "activation": "1.72%"}
{"compound": "Cc1[nH]c(=O)c(C(=O)/C=C/c2ccccc2)c2c1CCCC2", "activation": "71% (active)"}
{"compound": "Fc1ccc(-c2csc(-c3ccc(C4SCCS4)cc3)n2)cc1F", "activation": "23.4%"}
{"compound": "CC(Oc1ccc(Cl)cc1)C(=O)Nc1ncccn1", "note": "(centres undefined)", "activation": "9.27%"}
{"compound": "Cc1ccccc1OCC(=O)NNC(=O)c1ccc(-n2cncn2)c([N+](=O)[O-])c1", "activation": "4.89%"}
{"compound": "O=C(NC1CCCCC1)c1ccc(-c2ccc(Cl)cc2)o1", "activation": "67.1% (active)"}
{"compound": "c1ccc(-n2ncc3c(N4CCCC4)ncnc32)cc1", "activation": "41.2%"}
{"compound": "O=c1c2ccccc2nc2n1C(CSc1ccc(Cl)cc1)CN2", "note": "(centres undefined)", "activation": "-13%"}
{"compound": "O=C(Nc1ccc2nc3n(c(=O)c2c1)CCCC3)c1ccc(Cl)nc1", "activation": "3.58%"}
{"compound": "S=C(c1ccc(-c2ccccc2)o1)N1CCCCC1", "activation": "63.6% (active)"}
{"compound": "CC1CCCCC1NC(=O)/C(C#N)=C/C=C/c1ccccc1[N+](=O)[O-]", "note": "(centres undefined)", "activation": "53.4% (active)"}
{"compound": "Cc1ccc(NC(=O)c2cc3ccccc3o2)cc1", "activation": "51.6% (active)"}
{"compound": "CN(C)S(=O)(=O)c1ccc(N2CCCC2)c(C(=O)Nc2ccc(Br)cc2F)c1", "activation": "14.1%"}
{"compound": "CCc1ccc(C(=O)NNC(=O)C2CCN(c3ncnc4sc(C)c(C)c34)CC2)cc1", "activation": "-1.58%"}
{"compound": "O=C(CSc1nc2nccnc2c(=O)n1Cc1cccs1)Nc1ccccc1F", "activation": "77.1% (active)"}
{"compound": "O=C(CN1CCOCC1)Nc1cccc([N+](=O)[O-])c1", "activation": "8.61%"}
{"compound": "CCOc1ccc(S(=O)(=O)Nc2cccc(C(=O)NCC3(N4CCCCC4)CCCCC3)c2)cc1", "activation": "-4.45%"}
{"compound": "CS(=O)(=O)c1ccc(Cl)c(NC(=O)Nc2ccccc2)c1", "activation": "-2.82%"}
{"compound": "Cn1nc(C(F)(F)F)cc1-c1ccc(/C=C(\\C#N)C(=O)c2cccc(C(F)(F)F)c2)s1", "activation": "65.6% (active)"}
{"compound": "O=C(NNC(=O)c1ccc(Cl)cc1Cl)c1cccs1", "activation": "25.3%"}
{"compound": "Cc1ccc(-c2cc(C(=O)N/N=C/C=C/c3ccco3)c3ccccc3n2)cc1C", "activation": "-41.2%"}
{"compound": "O=C(Oc1ccc(-c2nnco2)cc1)c1ccc(F)c(S(=O)(=O)N2CCOCC2)c1", "activation": "12.4%"}
{"compound": "COc1ccc(-c2cc(C(=O)n3cnc4ccccc43)c3ccccc3n2)cc1", "activation": "-1.65%"}
{"compound": "CC(=C/c1ccccc1)/C=N/NC(=O)c1cc(C)oc1C", "activation": "32%"}
{"compound": "COc1ccc2oc(C(=O)NCc3ccco3)c(C)c2c1", "activation": "6.69%"}
{"compound": "CC(=O)c1ccc(NC(=O)C2CCCN2S(=O)(=O)c2cccs2)cc1", "note": "(centres undefined)", "activation": "-4.67%"}
{"compound": "O=C(NCCCN1CCCC1=O)c1cccc(S(=O)(=O)NCc2ccccc2)c1", "activation": "18.7%"}
{"compound": "Cc1nc(-c2ccccc2)sc1C(=O)/C=C/N(C)C", "activation": "-1.43%"}
{"compound": "Cc1ccc(S(=O)(=O)N2CCN(C(=O)c3ccccc3-c3nc4ccccc4s3)CC2)c(C)c1", "activation": "-2.98%"}
{"compound": "CCOC(=O)c1c(NC(=O)C2CC=CCC2C(=O)O)sc(C)c1CC", "note": "(centres undefined)", "activation": "-15%"}
{"compound": "O=C(CSc1nnc(-c2ccccc2O)o1)NC1CCCCC1", "activation": "-7.41%"}
{"compound": "CNc1nc(-c2ccccc2)cc(-c2ccccc2)n1", "activation": "74.1% (active)"}
{"compound": "COc1ccc(CCNc2nc(-c3cccc(NC(C)=O)c3)cs2)cc1OC", "activation": "-4.33%"}
{"compound": "COc1ccccc1NC(=O)CCN1CCN(c2ccc(Cl)cc2)CC1", "activation": "0.381%"}
{"compound": "CCCn1nc(C(=O)NNC(=O)CCOc2ccccc2OCC)c2ccccc2c1=O", "activation": "2.86%"}
{"compound": "Cc1ccc(S(=O)(=O)NC(C)C(=O)NCc2ccc(Cl)cc2)cc1", "note": "(centres undefined)", "activation": "0.844%"}
{"compound": "COc1ccc(Cl)cc1C=CC=Nc1ccc(S(N)(=O)=O)cc1", "activation": "-18.4%"}
{"compound": "O=C(COC(=O)c1ncc(Cl)c(Cl)c1Cl)NNC(=O)c1ccccc1", "activation": "3.3%"}
{"compound": "N#CCN(C(=O)COC(=O)C1CC2CCCC(C1)C2=O)c1ccccc1", "note": "(centres undefined)", "activation": "-11.4%"}
{"compound": "Cc1ccc(-n2nc3ccc(NC(=O)/C=C/c4ccco4)cc3n2)cc1C", "activation": "21.6%"}
{"compound": "Cc1ccc(C(=O)CSc2nnc(Cn3nnc4ccccc43)n2C)cc1", "activation": "43.4%"}
{"compound": "CCCCn1c(N)c(N(CCC(C)C)C(=O)CC2OC(=O)c3ccccc32)c(=O)[nH]c1=O", "note": "(centres undefined)", "activation": "-3.07%"}
{"compound": "Cc1cc(/C=N/Nc2ccc([N+](=O)[O-])cn2)c(C)n1-c1cccc(C(=O)O)c1", "activation": "2.82%"}
{"compound": "CCCN(CCC)c1nc2c(C)cccn2c(=O)c1/C=C1/SC(=S)N(Cc2ccco2)C1=O", "activation": "99% (active)"}
{"compound": "COc1ccc(C2CC(c3ccc([N+](=O)[O-])cc3)=NN2C(C)=O)cc1", "note": "(centres undefined)", "activation": "22%"}
{"compound": "CC(=O)c1c(C)[nH]c(C(=O)N2CCN(S(=O)(=O)c3ccc(F)c(F)c3)CC2)c1C", "activation": "0.878%"}
{"compound": "CSc1nc(-c2ccccc2)nc(C(Cl)Cl)n1", "activation": "84.8% (active)"}
{"compound": "CCOc1ccc2nc(C(=O)N3CCCC(C)C3)sc2c1", "note": "(centres undefined)", "activation": "76.7% (active)"}
{"compound": "Cc1cccc(NC(=S)Nc2ccc(Br)cc2)c1", "activation": "46.2%"}
{"compound": "COc1ccc(C(=O)n2nc(-c3ccc(C)cc3)nc2N)cc1OC", "activation": "-1.25%"}
{"compound": "COc1cc(-c2nnc(NC(=O)C3=COCCO3)o2)cc(OC)c1OC", "activation": "-3.05%"}
{"compound": "Cc1ccc2nc(SCC(=O)Nc3cccc4ccccc34)nc(=O)n2c1", "activation": "16.2%"}
{"compound": "Cc1ccc(NC(=S)NCc2ccccc2Cl)c(C)c1", "activation": "5.6%"}
{"compound": "CCC(=O)Nc1ccc(C(=O)Nc2cccc(OC)c2)cc1", "activation": "11.2%"}
{"compound": "COc1cc(C(=O)N(C)Cc2cccc(OC)c2OC)ccc1OCC(=O)Nc1cccc(C(F)(F)F)c1", "activation": "-3.36%"}
{"compound": "O=C(CSc1nnc(-c2c[nH]c3ccccc23)n1-c1ccc(F)cc1)NCc1ccco1", "activation": "58.5% (active)"}
{"compound": "CCC1CCC/C1=N\\NC(=O)c1ccc(Cl)cc1", "note": "(centres undefined)", "activation": "9.99%"}
{"compound": "COc1ccc(Cc2nnc(SCC(=O)Nc3ccc(C)c(Cl)c3)[nH]c2=O)cc1", "activation": "-4.89%"}
{"compound": "O=C(Nc1ccccc1-c1nc2ccccc2[nH]c1=O)c1cccs1", "activation": "-0.37%"}
{"compound": "CCn1c2ccccc2c2cc(NC(=O)COC(=O)c3ccccc3Br)ccc21", "activation": "15.8%"}
{"compound": "Cc1ccc(O)c(CNc2nc3ccccc3n2C)c1", "activation": "6.25%"}
{"compound": "Cc1cc(C)cc(OCC(=O)O/N=C(\\N)Cc2ccc([N+](=O)[O-])cc2)c1", "activation": "59.9% (active)"}
{"compound": "CC(C)N(Cc1nnc(-c2ccc(Cl)cc2)o1)C(=O)C1=COCCO1", "activation": "-12.7%"}
{"compound": "Cc1ccc(NC(=S)Nc2ncccc2C)c(C)c1", "activation": "56.7% (active)"}
{"compound": "O=C(COC(=O)c1ccccn1)NNC(=O)c1ccc([N+](=O)[O-])cc1", "activation": "5.44%"}
{"compound": "Cc1ccc(S(=O)(=O)N(C)c2ccc(OCC(=O)OCc3ccc(C#N)cc3)cc2)cc1", "activation": "-4.36%"}
{"compound": "COc1cccc(NC(=S)NCc2ccco2)c1", "activation": "19.7%"}
{"compound": "CN(C)CCN(C(=O)CN1C(=O)c2ccccc2C1=O)c1nc2cc3c(cc2s1)OCCO3", "activation": "16%"}
{"compound": "CCN(CC(=O)Nc1c(F)cccc1F)C(=O)C1CCC1", "activation": "-4.88%"}
{"compound": "CCOc1ccc(CC(=O)NCCS(=O)(=O)N2CCN(c3ccccc3)CC2)cc1", "activation": "3.03%"}
{"compound": "O=[N+]([O-])c1ncc(Br)cc1Nc1ccccc1", "activation": "-4.85%"}
{"compound": "O=C1CC2(CCN(C(=O)COc3ccc(F)cc3)CC2)Oc2ccccc21", "activation": "12%"}
{"compound": "COC(=O)c1sc(NC(=O)c2csc3c2CCCC3)nc1C", "activation": "30.2%"}
{"compound": "COc1ccc(/C=C/C(=O)NC(=S)NN2CCCCC2c2cccnc2)cc1", "note": "(centres undefined)", "activation": "13.9%"}
{"compound": "COc1cc2ccccc2cc1C(=O)Nc1ccc(N2CCOCC2)cc1", "activation": "4.47%"}
{"compound": "O=[N+]([O-])c1ccc(S(=O)(=O)Nc2cccc(-c3ccc(N4CCCC4)nn3)c2)cc1", "activation": "-7.69%"}
{"compound": "CNC(=O)CSc1nnc(CCc2ccccc2)n1-c1ccccc1", "activation": "-1.82%"}
{"compound": "N#Cc1cccc(NC(=O)COC(=O)c2ccccc2C(=O)c2ccc(Cl)c([N+](=O)[O-])c2)c1", "activation": "241% (active)"}
{"compound": "Cc1ccc(-c2c3c(=O)n(C)c(=O)n(C)c3cn2-n2cnnc2)cc1", "activation": "89.3% (active)"}
{"compound": "O=[N+]([O-])c1cc(Br)c(O)c(/C=N/Nc2nc3ccccc3s2)c1", "activation": "57.3% (active)"}
{"compound": "COc1ccc(C2=NN(C(=O)CCC(=O)O)C(c3cccs3)C2)cc1OC", "note": "(centres undefined)", "activation": "-7.93%"}
{"compound": "S=C(Nc1cccc(Cl)c1)Nc1ccc2cn[nH]c2c1", "activation": "20.2%"}
{"compound": "COc1cccc(CNC(=O)C(=O)NCCC2CCCCN2S(=O)(=O)c2ccc(C)cc2)c1", "note": "(centres undefined)", "activation": "-8.41%"}
{"compound": "CC(NC(=O)c1cc(-c2ccccc2)on1)c1ccccc1", "note": "(centres undefined)", "activation": "25.2%"}
{"compound": "O=C(Nc1cc2c3c(c1)CC(=O)N3CCC2)c1ccccc1F", "activation": "-11.8%"}
{"compound": "O=C(CSc1nc2ccc([N+](=O)[O-])cc2[nH]1)c1ccc(Cl)cc1", "activation": "9.88%"}
{"compound": "C/C(=N\\Nc1nc2ccccc2[nH]1)c1cccs1", "activation": "106% (active)"}
{"compound": "O=C(NCCCN1CCCC1=O)c1ccc(S(=O)(=O)Nc2ccccc2)cc1", "activation": "16.8%"}
{"compound": "Cc1ccc(-c2csc(NC(=O)Cn3[nH]c(=O)c4ccccc4c3=O)n2)cc1", "activation": "-17.7%"}
{"compound": "O=C(NCCN1CCOCC1)c1ccc2c(c1)N(Cc1ccc(Cl)cc1)CCS2", "activation": "16.5%"}
{"compound": "COc1ccccc1CCNC(=O)CN1C(=O)NC2(CCCC2)C1=O", "activation": "-21.2%"}
{"compound": "O=C(COC(=O)Cn1[nH]c(=O)c2ccccc2c1=O)Nc1c(Cl)cccc1C(F)(F)F", "activation": "-2.68%"}
{"compound": "O=c1c(-c2cccc(Cl)c2)c[nH]n1-c1ccccc1", "activation": "7.2%"}
{"compound": "O=C(Cc1nc2ccccc2[nH]c1=O)c1ccc(Cl)cc1", "activation": "74.3% (active)"}
